Sensor-assay potency score (higher = more potent) data for 24 sequences are collected here from the OligoGym collection.
Further: reference of the scale not given here.

The target of one experiment is METRNL. Nature of the experiment: pooled miR-30 sensor sort-seq; sequence = guide strand. To be noted: shRNA.
Sequence TGAAGCGTGGGGCACAGCCGAG gave a sensor-assay potency score (higher = more potent) of -1.51.

Sequence TACTGGAAGCCTGTGGTCCTCC came in with a sensor-assay potency score (higher = more potent) of -0.709.

Take ATAGAGTCTGCTCACGCGCAGG: the sensor-assay potency score (higher = more potent) was -1.52.

TTTTACAGCATTTCCAATCGGC: the sensor-assay potency score (higher = more potent) was determined as 0.396.

Sequence TGAAGGACCTGATGCACACGGT came in with a sensor-assay potency score (higher = more potent) of -0.842.

As to TAACGATGAGAGCACCTGTTGG, the sensor-assay potency score (higher = more potent) was -0.773.

Take TTAGTTTGCATTTTACAGCATT: the sensor-assay potency score (higher = more potent) is -0.859.

With TGGAAGTCCTTGAAGCGTGGGG, the sensor-assay potency score (higher = more potent) was -0.538.

TTAACGATGAGAGCACCTGTTG returned a sensor-assay potency score (higher = more potent) of -1.05.

Take TCGAACGGCGAAGTCGCTGGTG: the sensor-assay potency score (higher = more potent) was -0.372.

As for TACATCCTCTGGAAGTCCTTGA, the sensor-assay potency score (higher = more potent) amounted to 0.329.

Take TAGAGTCTGCTCACGCGCAGGT: the sensor-assay potency score (higher = more potent) is 0.197.

In another experiment the target is METTL16. The description is as above. The conditions noted are these: shRNA.
As to TTCTTCTTTAAGAGCATCCATC, the sensor-assay potency score (higher = more potent) was -1.07.

On to TAACAAACTCTAATTCACCTCC, for which the sensor-assay potency score (higher = more potent) turned out to be 0.296.

TTGTCCTTGTATCTATTTCTTG came in with a sensor-assay potency score (higher = more potent) of -1.01.

As for TGTATTAACAGAACTAGGCGGA, the sensor-assay potency score (higher = more potent) came to 0.503.

TTATCAAACACTTAAACAGGTA came in with a sensor-assay potency score (higher = more potent) of -0.44.

TTTGCTTACCTAATTCTGCTTC: the sensor-assay potency score (higher = more potent) stood at 0.554.

In turn, TTTCTCTAATTTTCTTCGCTTA registered a sensor-assay potency score (higher = more potent) of -0.889.

As to TTTAAGAGCATCCATCAGGAGT, the sensor-assay potency score (higher = more potent) was -1.04.

Regarding TAAGGCATCGTCCACCTCCTTC, the sensor-assay potency score (higher = more potent) is -0.93.

For the sequence TTCTTTAAGAGCATCCATCAGG, the sensor-assay potency score (higher = more potent) was -0.744.

TTCTTCGCTTACTTGGTGGTGA displayed a sensor-assay potency score (higher = more potent) of 0.819.

TTAACGTTTATCAAACACTTAA displayed a sensor-assay potency score (higher = more potent) of -1.21.
